In the supplement of paper PMC3334620:
Over roughly 33,000 sequences, “E-score (-0.5 to 0.5)” has its median near -0.054; the highest 2% begin near 0.39. Only a selection was taken, and the highest values are over-represented in it overall.

target: Ylr278c (UniProt Q05854); experiment: PBM E-score (8-mer binding enrichment) (E-score (-0.5 to 0.5)); higher = stronger / more preferred TF binding; settings: protein concentration: 200 nM; construct: GST-DNA-binding domain
Procedure: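 Universal 'all 10-mer' protein binding microarrays (Agilent AMADID 015681) probed with GST-tagged S. cerevisiae TFs (full-length or DBD) made by in vitro transcription/translation (PURExpress), about 100-200 nM. Bound TF was detected with fluorescent anti-GST. Each ungapped 8-mer (which stands for itself and its reverse complement) is scored by the PBM enrichment score (E-score), a modified Wilcoxon-Mann-Whitney statistic from -0.5 to +0.5, computed with the Universal PBM Analysis Suite. Scale: above 0.35 generally sequence-specific binding.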

Chain of UniProt Q05854 (Q05854 whole entry, the tested form may be a part): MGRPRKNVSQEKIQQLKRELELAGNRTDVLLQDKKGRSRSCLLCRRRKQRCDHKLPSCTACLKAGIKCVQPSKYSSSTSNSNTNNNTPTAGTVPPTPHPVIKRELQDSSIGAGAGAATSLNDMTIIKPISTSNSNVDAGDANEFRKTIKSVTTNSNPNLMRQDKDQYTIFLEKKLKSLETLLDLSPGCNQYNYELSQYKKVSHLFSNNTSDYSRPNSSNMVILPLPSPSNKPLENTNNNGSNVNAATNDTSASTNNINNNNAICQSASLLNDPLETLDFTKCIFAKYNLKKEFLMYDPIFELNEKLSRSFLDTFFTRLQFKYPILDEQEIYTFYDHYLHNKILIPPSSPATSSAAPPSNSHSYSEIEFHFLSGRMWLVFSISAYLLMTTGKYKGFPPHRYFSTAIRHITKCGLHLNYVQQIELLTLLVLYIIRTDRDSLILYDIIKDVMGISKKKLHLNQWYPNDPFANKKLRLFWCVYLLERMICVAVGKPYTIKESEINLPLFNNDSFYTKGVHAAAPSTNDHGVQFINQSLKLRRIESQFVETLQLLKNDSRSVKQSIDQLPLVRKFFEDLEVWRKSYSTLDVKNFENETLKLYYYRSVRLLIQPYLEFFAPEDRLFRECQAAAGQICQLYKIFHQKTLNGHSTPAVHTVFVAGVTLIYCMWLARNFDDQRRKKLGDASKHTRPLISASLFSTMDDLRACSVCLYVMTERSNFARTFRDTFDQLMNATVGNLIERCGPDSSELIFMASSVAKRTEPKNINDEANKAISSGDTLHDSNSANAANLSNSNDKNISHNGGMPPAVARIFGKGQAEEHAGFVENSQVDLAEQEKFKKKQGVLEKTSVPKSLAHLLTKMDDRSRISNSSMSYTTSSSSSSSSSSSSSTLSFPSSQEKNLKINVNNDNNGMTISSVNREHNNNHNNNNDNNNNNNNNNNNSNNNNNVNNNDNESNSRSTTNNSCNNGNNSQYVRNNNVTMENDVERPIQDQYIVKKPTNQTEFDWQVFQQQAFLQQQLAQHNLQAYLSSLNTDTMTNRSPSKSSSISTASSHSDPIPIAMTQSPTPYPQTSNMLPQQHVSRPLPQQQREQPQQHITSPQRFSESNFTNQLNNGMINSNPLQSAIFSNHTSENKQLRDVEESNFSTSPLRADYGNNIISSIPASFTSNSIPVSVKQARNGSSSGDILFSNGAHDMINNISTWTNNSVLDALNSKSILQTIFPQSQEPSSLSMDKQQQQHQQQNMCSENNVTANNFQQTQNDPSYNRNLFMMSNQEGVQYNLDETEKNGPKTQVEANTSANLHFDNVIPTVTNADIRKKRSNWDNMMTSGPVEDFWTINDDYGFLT

Sequence	PBM E-score
AGGAGCTA	-0.144
AGGAGACC	-0.145
GATTTCTA	0.238
CGCGCAAG	0.0504
ACGCAGAA	-0.0444
CCATCGGC	0.282
CGTCTGGA	-0.166
GGGAACTA	0.11
CCGATCCG	0.424
ACTCCGGC	0.476
GATTCGAA	0.102
AAACTCCA	0.176
AAATTCAA	0.0115
AATGAACA	-0.117
CGACGCAA	0.114
CGTTTAAC	-0.174
ACCAAGAT	-0.0275
TCATCGGA	0.408
CCATTCAC	-0.042
GTCCAAGA	-0.185
GTGCCTTA	-0.129
CACTTGCC	0.0403
TACTCATA	-0.285
ATCCCCCC	-0.298
CAGCACCC	-0.0668
CATCCGGG	0.3

Sequence	PBM E-score
GCCTCATA	-0.00634
GTCGGATA	0.312
GCCGAACA	0.21
ATACCGTC	0.153
ACAGTGAG	-0.301
TGCCGGCA	0.347
CCGATTTC	0.303
AACGCGGC	0.183
CTCCGGCC	0.455
ATTTGAGC	-0.102
CAAAGGTC	-0.224
AGCGGAGG	0.302
CCGGGGAA	0.399
ATCAGGAA	-0.0943
GTTTCGGA	0.4
AGGAGTCC	0.13
AAGGCATT	-0.246
CGTCGGTC	0.215
CCCAGGAG	-0.188
CACCGGAA	0.427
ACACGGAG	0.419
CTGAAATC	0.0679
ATCGGAAG	0.332
ACTCCAGC	-0.122
GTCCCAGA	-0.235
GGAAGTTA	0.204

Sequence	PBM E-score
ACTCCTAG	-0.114
CTGGGCAC	-0.183
TCTTATCA	0.0183
AACTTCTG	-0.197
GGAACTCA	0.189
CATTCAAG	-0.154
CCCGAAAA	0.294
CGTATGCC	0.107
AAATGCCG	0.423
GTCTAAAC	0.0271
ACGGAGTA	0.452
TACCCGGA	0.395
CCGGATAA	0.417
ATTCTAGA	-0.171
AGGTCAAA	-0.237
GGACTGAA	-0.00012
CAAGTCCC	-0.108
CCCGACGA	0.213
ATCCCGTC	0.231
CCGGATTA	0.455
CAATGGGC	-0.106
ACTCCCAC	-0.035
ACATGCTC	-0.0918
ACGGGATC	0.109
TGCCGGAA	0.435
ACAGACTC	-0.109

Sequence	PBM E-score
TATCCGGA	0.469
CGCCGATA	0.37
ATATCCGG	0.413
CCACTCCA	-0.0346
CCTGTCCC	-0.128
ATTTTCCC	0.063
CCCCTTAG	0.0521
AATTCGGA	0.449
AACTCGGA	0.392
AGGTCCGC	0.333
CGTCGGAG	0.441
ATCGGAAC	0.406
ACGGACTC	0.304
AATATTGT	0.0529
ATCGGACC	0.412
AGGAGGAC	-0.294
CCCACCAG	-0.212
AGTGAGGA	-0.255
CCGCCCCG	0.42
TCTACCCA	-0.14
GGTTCGTA	-0.0544
ACCCCGAA	0.392
AAGTGGGG	0.0493
ACAAGACA	-0.0802
AGTCCGGG	0.44
ACTCCGTA	0.443

Sequence	PBM E-score
TAATCCGA	0.359
CTGCGAAA	-0.0633
AGATCCGG	0.41
GCCAACGA	-0.181
CACCGAAC	0.102
CTTAGGTA	-0.0818
GCTCCAGA	-0.103
AAGGTCCA	-0.124
ACGGAGAG	0.336
GTTCGGAA	0.403
GTTGTGTA	-0.159
AGCGAAGG	-0.0577
CCTTCGAG	-0.0791
CGCAATTC	0.201
GACTCCGC	0.426
CAGAAATA	0.0765
CTCTGATC	-0.271
CGGATTTC	0.448
ATACCCCC	0.0218
AATACCTG	-0.107
ACCCGGGG	0.246
ATTCGGCG	0.286
GGAGAGTA	0.243
CACTTCAC	-0.0647
AGGACATC	0.0899
GACGGACA	0.328

Sequence	PBM E-score
CCGGGAAA	0.354
CCCAACCG	-0.0967
AGGGGTTA	-0.171
AGGACCCG	0.158
GTCACGGA	0.401
CATCCCCC	-0.0212
CGCCGCCG	0.362
GACGGAGC	0.378
CAAGATCC	0.167
TACTGCTA	-0.151
CCCCTTAC	-0.195
CTCTTGGC	-0.239
CCCGGGCG	0.291
GAGGGAGA	-0.145
AGTCCCGG	0.362
ACCGGAAC	0.428
CCCATAGG	-0.0984
CCACTTCC	0.0941
CAATCCGC	0.197
GCGTTCGA	-0.11
GCTCGGAC	0.382
CCGCGGAC	0.429
GGGAGTTA	0.195
AGGCCGAC	0.324
TGCTCTAA	-0.211
CCAGAGCG	-0.00204

Sequence	PBM E-score
CCGGGGCA	0.293
CGCCGTAG	0.193
CCCCTGAA	-0.144
CAGGATTC	-0.11
GCACCGGC	0.264
ATCCGTGA	0.244
ACTGGAGC	-0.117
CGGATGTC	0.4
ATCCGCGC	0.251
GTGCTCCA	-0.118
CCACATCC	0.0271
TCCCGGAA	0.44
CGGATCCG	0.438
GGGTCGCA	0.139
CCCCCGAA	0.184
TATCGGGA	0.288
GTCCGAAC	0.401
TCTGCTCA	-0.298
CGACCGGA	0.409
CGTCGCAG	-0.192
CCGTCTCA	0.0735
TATTCCCA	0.138
